The supplement of paper PMC12350171
Structures can show the parent of a compound that is named as a salt. Unmarked numbers belong to inactive results.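 The calls were made as follows: active = normalised median growth AUC below 0.1 of DMSO control; inactive = AUC 0.1 or higher.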

The molecules below were run on P. vulgatus WT (assay: growth AUC normalised to DMSO control (median) (fraction of control); higher = less growth inhibition, active = hit call of the paper). Conditions: 20 µM.
How it was run: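 For normalised area under the curve, growth curves were truncated at entry into stationary phase, integrated by the trapezoidal rule and divided against vehicle wells on the same plate. The curves came from strains passaged twice overnight without oxygen and then grown in mGAM in 96-well plates at a starting OD578 of 0.01. Each well held an approved-drug library compound at 20 μM with 1% DMSO, and OD578 was read hourly for 24 h in an anaerobic incubator. Values are medians of three biological replicates.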
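Also: active when median AUC fell below 0.1.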

| Compound | growth AUC normalised to DMSO control |
| --- | --- |
| Nc1c(Br)cc(Br)cc1CN[C@H]1CC[C@H](O)CC1 [Ambroxol hydrochloride] | 0.961 |
| O=C(O)c1cn(C2CC2)c2cc(N3CCNCC3)c(F)cc2c1=O [Ciprofloxacin hydrochloride monohydrate] | 0.679 |
| OCCOCCN1CCN(C(c2ccccc2)c2ccc(Cl)cc2)CC1 (stereo not drawn) [Hydroxyzine dihydrochloride] | 1 |
| CN1CCC(OC(c2ccccc2)c2ccccc2)CC1 [Diphenylpyraline hydrochloride] | 1 |
| NCc1ccc(S(N)(=O)=O)cc1 [Mafenide hydrochloride] | 0.815 |
| O=C(O)CCc1nc(-c2ccccc2)c(-c2ccccc2)o1 [Oxaprozin] | 1.05 |
| CCN(CC)CCNC(=O)c1cc(Br)c(N)cc1OC [Bromopride] | 1.01 |
| CN(C/C=C/c1ccccc1)Cc1cccc2ccccc12 [Naftifine hydrochloride] | 1.01 |
| Nc1nc(=O)n([C@@H]2CS[C@H](CO)O2)cc1F [(-) Emtricitabine] | 0.986 |
| CC(C(=O)O)c1ccc(C(=O)c2cccs2)cc1 (stereo not drawn) [Suprofen] | 1.03 |
| OCCN1CCN(CCCN2c3ccccc3C=Cc3ccccc32)CC1 [Opipramol dihydrochloride] | 1.01 |
| c1ccc(CC2=NCCN2)cc1 [Tolazoline hydrochloride] | 1.07 |
| CC=C(C)C(=O)OC1C(OC(C)=O)C2(CO)C(O)CC3(C)C(=CCC4C5(C)CCC(OC6OC(C(=O)O)C(OC7OC(CO)C(O)C(O)C7O)C(O)C6OC6OC(CO)C(O)C(O)C6O)C(C)(CO)C5CCC43C)C2CC1(C)C (stereo not drawn) [Beta-Escin] | 0.981 |
